Results on twelve compounds are retold here after the supplement of paper PMC10646978.

What all share (settings): modulator concentration 10 µM
For test [1], the system named is RAW-Dual (murine macrophage reporter line). The test is described as follows: NF-kB reporter (SEAP) activity fold change vs agonist alone; higher = enhanced NF-kB activity. The method, boiled down: (§1)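 Compound reached 10 μM final in each well by pin transfer, onto RAW-Dual murine macrophage reporter cells seeded at 50 000 per well in 384-well plates. After 1 hour at 37 °C, the cells were stimulated overnight with a PRR agonist. SEAP in the supernatant was read with QUANTI-Blue at 620 nm absorbance for NF-κB, and Lucia luciferase was read with QUANTI-Luc luminescence for IRF. Each signal was turned into fold change against the mean agonist-only control on the same plate, and two replicate plates were averaged with propagated errors.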

The test system is the same in test [2]. The test is described as follows: IRF reporter (Lucia luciferase) activity fold change vs agonist alone; higher = enhanced IRF activity. The essentials: as §1
The test system is the same in test [3]. The test can be described thus: viability score (confluency relative to resting cells, overnight) (fraction); higher = more viable, active = viable (0.7 or more). The essentials: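 RAW-Dual macrophages in 384-well plates were treated overnight with compound at 10 μM final. IncuCyte imaging recorded confluency, and IncuCyte software built two confluency masks across every imaged well. The viability score expresses confluency relative to resting cells and was judged against a cutoff, which a compound met only if both masks exceeded 70% of resting cells.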

[4] abbreviates: agonist: CpG ODN 1826 0.5 ug/mL.

± gives the standard deviation.

Turning to `C=CCN1C(=O)C(=C2SC(=S)N(C)C2=O)c2ccccc21`, the NF-kB reporter amounted to 0.76 ± 0.072 in test [1] (setting [4]), 0.833 ± 0.085 in test [1] (agonist: LPS 0.1 ug/mL) and 1.03 ± 0.12 in test [1] (agonist: MPLA […]). The IRF reporter in test [2] (agonist: 3'3'-cGAMP 10 ug/mL) is 0.971 ± 0.05; in test [2] (agonist: LPS 0.1 ug/mL), 1.33 ± 0.078; in test [2] (agonist: MPLA […]), 1.42 ± 0.15. Further, the viability score in test [3] is 0.997 (active).

In the case of `O=C(NCC(O)Cc1ccccc1)Nc1ccc(F)cc1` (centres undefined), the NF-kB reporter in test [1] (setting [4]) came to 0.893 ± 0.096; in test [1] (agonist: LPS 0.1 ug/mL), 0.969 ± 0.077; in test [1] (agonist: MPLA […]), 1.08 ± 0.064. In addition, the IRF reporter stood at 1.04 ± 0.048 in test [2] (agonist: 3'3'-cGAMP 10 ug/mL), 1.28 ± 0.3 in test [2] (agonist: LPS 0.1 ug/mL) and 1.36 ± 0.37 in test [2] (agonist: MPLA […]). For the same compound, in test [3], the viability score was 0.971 (active).

Turning to `COC1CCN(C2CN(C(=O)CCn3cnc4ccccc4c3=O)C2)CC1`, the NF-kB reporter in test [1] (setting [4]) came out at 1.05 ± 0.052; in test [1] (agonist: LPS 0.1 ug/mL), 1.08 ± 0.092; in test [1] (agonist: MPLA […]), 0.882 ± 0.044. Further, the IRF reporter in test [2] (agonist: 3'3'-cGAMP 10 ug/mL) worked out at 1.01 ± 0.052; in test [2] (agonist: LPS 0.1 ug/mL), 1.27 ± 0.076; in test [2] (agonist: MPLA […]) it was 1.13 ± 0.24. Further, the viability score in test [3] was 0.994 (active).

On to `CCS(=O)(=O)N1CCN(c2ccc(Nc3ncc(C(N)=O)c(NC4CC4)n3)cc2)CC1.Cl`, for which the NF-kB reporter amounted to 1.08 ± 0.046 in test [1] (setting [4]), 0.355 ± 0.033 in test [1] (agonist: LPS 0.1 ug/mL) and 0.622 ± 0.042 in test [1] (agonist: MPLA […]). Besides, the IRF reporter in test [2] (agonist: 3'3'-cGAMP 10 ug/mL) was found to be 0.0973 ± 0.0051; in test [2] (agonist: LPS 0.1 ug/mL), 0.301 ± 0.072; in test [2] (agonist: MPLA […]), 0.324 ± 0.081. In test [3], the viability score was 0.899 (active).

Consider `Nc1nc(NC2CC2)c2ncn([C@H]3C=C[C@@H](CO)C3)c2n1` [Prestw-1512], for which the NF-kB reporter was determined as 1.12 ± 0.18 in test [1] (setting [4]), 1.18 ± 0.11 in test [1] (agonist: LPS 0.1 ug/mL) and 1.02 ± 0.087 in test [1] (agonist: MPLA […]). Besides, the IRF reporter was determined as 0.935 ± 0.031 in test [2] (agonist: 3'3'-cGAMP 10 ug/mL), 1.01 ± 0.21 in test [2] (agonist: LPS 0.1 ug/mL) and 1.12 ± 0.19 in test [2] (agonist: MPLA […]). The viability score in test [3] is 0.974 (active).

Consider `S=C(NCCN1CCOCC1)Nc1ccc(Cl)cc1`, for which the NF-kB reporter worked out at 1 ± 0.23 in test [1] (setting [4]), 0.966 ± 0.1 in test [1] (agonist: LPS 0.1 ug/mL) and 0.886 ± 0.12 in test [1] (agonist: MPLA […]). Besides, the IRF reporter in test [2] (agonist: 3'3'-cGAMP 10 ug/mL) came out at 0.71 ± 0.019; in test [2] (agonist: LPS 0.1 ug/mL), 1.22 ± 0.16; in test [2] (agonist: MPLA […]) it was 1.13 ± 0.12. In test [3], the viability score is 0.986 (active).

Regarding `CCCCCCc1cc2cc(-c3nc(-c4ccc(Oc5ccccc5)cc4)cs3)c(=O)oc2cc1O`, the NF-kB reporter in test [1] (setting [4]) was 0.962 ± 0.096; in test [1] (agonist: LPS 0.1 ug/mL), 1.04 ± 0.085; in test [1] (agonist: MPLA […]), 0.946 ± 0.068. Also, the IRF reporter in test [2] (agonist: 3'3'-cGAMP 10 ug/mL) came out at 0.873 ± 0.024; in test [2] (agonist: LPS 0.1 ug/mL), 1.42 ± 0.22; in test [2] (agonist: MPLA […]), 1.12 ± 0.29. Also, the viability score in test [3] was 1.01 (active).

In the case of `COC(=O)C1=CN(C2CC2)C=C(C(=O)OC)C1c1ccccc1Cl`, the results for the NF-kB reporter in test [1] (setting [4]), in test [1] (agonist: LPS 0.1 ug/mL) and in test [1] (agonist: MPLA […]) were 1.12 ± 0.1, 0.722 ± 0.07 and 1.1 ± 0.052, respectively. Also, the figures for the IRF reporter in test [2] (agonist: 3'3'-cGAMP 10 ug/mL), in test [2] (agonist: LPS 0.1 ug/mL) and in test [2] (agonist: MPLA […]) were 0.945 ± 0.11, 0.905 ± 0.039 and 1.06 ± 0.17, respectively. Also, the viability score in test [3] is 1 (active).

In the case of `COc1ccc(C=NNC(=O)c2ccc(CN3CCOCC3)cc2)cc1[N+](=O)[O-]`, the figures for the NF-kB reporter in test [1] (setting [4]), in test [1] (agonist: LPS 0.1 ug/mL) and in test [1] (agonist: MPLA […]) were 1.01 ± 0.085, 1.06 ± 0.089 and 0.961 ± 0.067, respectively. The IRF reporter in test [2] (agonist: 3'3'-cGAMP 10 ug/mL) came out at 1.04 ± 0.039; in test [2] (agonist: LPS 0.1 ug/mL), 1.47 ± 0.14; in test [2] (agonist: MPLA […]) it was 1.28 ± 0.11. In addition, in test [3], the viability score is 0.988 (active).

In the case of `COc1ccc(OC)c(CN2CCCC(O)C2)c1` (centres undefined), the NF-kB reporter in test [1] (setting [4]) worked out at 1.19 ± 0.075; in test [1] (agonist: LPS 0.1 ug/mL), 1.01 ± 0.081; in test [1] (agonist: MPLA […]), 0.942 ± 0.027. Further, the IRF reporter in test [2] (agonist: 3'3'-cGAMP 10 ug/mL) worked out at 0.963 ± 0.055; in test [2] (agonist: LPS 0.1 ug/mL), 1.07 ± 0.061; in test [2] (agonist: MPLA […]) it was 1.06 ± 0.1. In addition, in test [3], the viability score was 1 (active).

For `O=C(NC1CCCCCC1)c1ccc([N+](=O)[O-])cc1Cl`, the NF-kB reporter amounted to 1.1 ± 0.084 in test [1] (setting [4]), 0.94 ± 0.07 in test [1] (agonist: LPS 0.1 ug/mL) and 0.919 ± 0.1 in test [1] (agonist: MPLA […]). The IRF reporter in test [2] (agonist: 3'3'-cGAMP 10 ug/mL) stood at 0.804 ± 0.035; in test [2] (agonist: LPS 0.1 ug/mL) it was 1.08 ± 0.14; in test [2] (agonist: MPLA […]), 1.08 ± 0.13. For the same compound, in test [3], the viability score was 0.983 (active).

In the case of `Cc1ccccc1C(=O)Nc1ccc(C(=O)N2CCCC(O)c3cc(Cl)ccc32)c(C)c1` (centres undefined), the NF-kB reporter stood at 1.02 ± 0.2 in test [1] (setting [4]), 1.09 ± 0.15 in test [1] (agonist: LPS 0.1 ug/mL) and 0.92 ± 0.056 in test [1] (agonist: MPLA […]). Besides, the IRF reporter in test [2] (agonist: 3'3'-cGAMP 10 ug/mL) amounted to 0.601 ± 0.019; in test [2] (agonist: LPS 0.1 ug/mL), 1.04 ± 0.29; in test [2] (agonist: MPLA […]), 1.07 ± 0.13. The viability score in test [3] is 0.998 (active).
